GDH-TPI inh = GDH-TPI coupling enzyme inhibitors, primary screen, artefact control for M. tuberculosis FBA inhibitor project, biochemical, absorbance, full deck | GDH-TPI coupled enzyme counterscreen, NADH absorbance | inhibition, % at 4.8 µM | hit rate 1.2% among 360,000 | AID 588335, 2011; in the data active = inhibition above about 30%
Mtb FBA inh = Mtb FBA enzyme inhibitors, primary screen, biochemical, fluorescence, strain H37Rv | Fructose-bisphosphate aldolase (Mycobacterium tuberculosis (strain ATCC 25618 / H37Rv)), … | purified M. tuberculosis FBA, fluorescence read-out | inhibition, % at 1 µM | hit rate 2.3% among 360,000 | AID 588726, 2011; in the data active = inhibition above about 27%
Mtb UGM inh = M. tuberculosis UGM enzyme inhibitors, primary screen, biochemical, fluorescence polarization, single point; UDP-galactopyranose mutase (Mycobacterium tuberculosis (strain ATCC 25618 / H37Rv)), …; purified UGM, fluorescence polarization probe displacement; inhibition, % at 10 µM; hit rate 0.06% among 320,000; AID 504406, 2011; in the data active = inhibition above about 10%, passing the limit was not always enough; inconclusive = no clear call, values can overlap the other calls
Target sequence (P9WIQ1 whole entry, looked up): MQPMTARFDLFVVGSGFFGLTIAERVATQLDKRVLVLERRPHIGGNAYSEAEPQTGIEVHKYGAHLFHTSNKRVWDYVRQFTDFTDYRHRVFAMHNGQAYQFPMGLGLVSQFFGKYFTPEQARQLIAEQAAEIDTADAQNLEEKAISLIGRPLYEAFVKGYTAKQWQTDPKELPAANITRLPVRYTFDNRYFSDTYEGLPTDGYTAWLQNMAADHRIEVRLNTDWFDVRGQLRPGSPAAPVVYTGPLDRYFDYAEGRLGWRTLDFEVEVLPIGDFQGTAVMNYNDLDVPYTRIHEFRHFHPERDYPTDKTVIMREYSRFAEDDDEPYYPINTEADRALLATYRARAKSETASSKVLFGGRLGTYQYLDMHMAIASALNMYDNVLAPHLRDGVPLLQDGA
Rv3671c protease = Rv3671c serine protease inhibitors, primary screen, biochemical, fluorescence polarization, M. tuberculosis H37Rv; P9WHR9; inhibition, % at 5.96 µM; hit rate 0.048% among 320,000; in the data active = inhibition above about 38%;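 note: extracellular domain of Rv3671c used as enzyme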
RecA splice inh = Mtb RecA intein splicing inhibitors, primary screen, biochemical, fluorescence, HTS | cell-free RecA intein splicing | Protein RecA (Mycobacterium tuberculosis (strain ATCC 25618 / H37Rv)), P9WHJ3 | hit rate 0.75% among 290,000 | inhibition, % (concentration not given with the values); in the data active = inhibition above about 30%; inconclusive = no clear call, values can overlap the other calls
Mtb bLac sens = beta-lactam sensitization of Mtb H37Rv, H37Rv | inhibition, % at 25 µM | M. tuberculosis H37Rv growth with meropenem, percent inhibition | hit rate 0.27% among 330,000; call rule not given here;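 note: growth measured after seven days incubation then overnight dye step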
Of the large screens only hits and unclear results are named; the others gave an inactive call; ! = not active in a repeat. Only some compounds are listed: those with a hit (about 4% of all), similar ones and a draw of the others.

CCn1c(C)cc(/C=C2\NC(=O)N(Cc3ccc(Cl)cc3)C2=O)c1C	none
Cc1noc(NS(=O)(=O)c2ccc(NC(=O)c3cnc4scc(C)n4c3=O)cc2)c1C	GDH-TPI inh 49.0
CCCC1S/C(=N/N=C/c2cccs2)NC1=O (stereo unspecified)	none
O=C(O)c1cccc(S(=O)(=O)N2CCN(S(=O)(=O)c3ccc4ccccc4c3)CC2)c1	none (no result: Mtb UGM inh, Rv3671c protease, RecA splice inh, Mtb bLac sens)
COC(=O)C1=C(C)NC(=O)NC1c1ccccc1Cl (stereo unspecified)	none
O=c1nc(N/N=C/C=C/c2ccccc2)cn[nH]1	GDH-TPI inh 78.5 (no result: RecA splice inh)
Cc1cc(OCC(=O)Nc2ccc(S(=O)(=O)N3CCN(C)CC3)cc2)ccc1Cl	Mtb FBA inh 141
Cc1noc(NS(=O)(=O)c2ccc(NC(=O)c3nn(-c4ccc(F)cc4)ccc3=O)cc2)c1C	GDH-TPI inh 32.3
COc1cc(/C=C2\S/C(=N/S(=O)(=O)c3ccccc3)NC2=O)c([N+](=O)[O-])cc1OC	GDH-TPI inh 43
CCOC(=O)C1=CCN(S(=O)(=O)c2ccccc2)C1c1ccccc1 (stereo unspecified)	none (no result: GDH-TPI inh, Mtb UGM inh, Rv3671c protease, RecA splice inh, Mtb bLac sens)
Cc1c(NS(=O)(=O)c2cccc(C(=O)OCC(=O)c3ccc(Cl)cc3)c2)c(=O)n(-c2ccccc2)n1C	none (no result: Mtb UGM inh, Rv3671c protease, RecA splice inh, Mtb bLac sens)
Cc1cc(=O)oc2c(C)c(OC(C)C(=O)NCC3CCC(C(=O)O)CC3)ccc12 (stereo unspecified)	none
CN1C(=O)[C@H]2[C@@H](C3CC3)N3C(=O)CN(CCO)C(=O)[C@@]3(Cc3ccccc3)[C@H]2C1=O	none
CNC(=O)C1CC(=O)N/C(=N/N=C(\C)c2cccs2)S1 (stereo unspecified)	GDH-TPI inh 37.3
CCOCCCn1c(=NC(C)=O)c(C#N)cc2c(=O)n3ccccc3nc21	Mtb FBA inh active
Cc1ccc(S(=O)(=O)/N=C/c2ccc(N(C)C)cc2)cc1	GDH-TPI inh 35.0
CC1C(=O)NN=C1C(=O)N/N=C\c1ccc(O)cc1O (stereo unspecified)	GDH-TPI inh 62
O=C(COc1ccc(F)cc1)Nc1nc(-c2cccnc2)cs1	none (no result: Mtb UGM inh, Rv3671c protease, RecA splice inh, Mtb bLac sens)
Cc1cc2c(SCC(=O)NCC3CCCO3)ncnc2s1 (stereo unspecified)	none (no result: Mtb UGM inh, Rv3671c protease, Mtb bLac sens)
O=C(N/N=C/c1cccc2ccccc12)c1cccc(F)c1	GDH-TPI inh 34
COc1ccc(CC(=O)NCc2cccs2)cc1	none
Cc1cc(=O)[nH]c2ccc(S(=O)(=O)NCc3ccccc3)cc12	none
Cc1ccc(CNC(=O)C2CCN(S(=O)(=O)c3c(C)noc3/C=C/c3ccco3)CC2)cc1	GDH-TPI inh 37
CCCc1cc(C(=O)Nc2cccc(-c3nn[nH]n3)c2)sc1C	none (no result: Mtb UGM inh, Rv3671c protease, RecA splice inh, Mtb bLac sens)
COc1ccc(/C=C2\SC(=O)N(CCC(=O)Nc3ccc(S(=O)(=O)Nc4nccs4)cc3)C2=O)cc1	none (no result: Mtb UGM inh)
Cc1cc(-c2ccco2)c(C#N)c2nc3ccccc3n12	GDH-TPI inh 30.8
COc1ccc(NC(=O)C(=O)c2cn(CC(=O)N3CCOCC3)c3ccccc23)cc1OC	GDH-TPI inh 32.8
O=C(Nc1ccn(CCCNCc2ccc3c(c2)OCO3)c(=O)n1)OCc1ccccc1	none (no result: Mtb UGM inh, Rv3671c protease, RecA splice inh, Mtb bLac sens)
CN(C)C(CNC(=O)c1ccc(S(=O)(=O)Nc2ccccc2F)cc1)c1ccco1 (stereo unspecified)	none (no result: RecA splice inh)
O=c1[nH]nc(N/N=C/c2ccc(Cl)cc2Cl)c(=O)[nH]1	GDH-TPI inh 38
CC(C)CC(N)c1csc(Nc2ccc(C(=O)c3ccccc3)cc2)n1 (stereo unspecified)	none (no result: Mtb UGM inh, Rv3671c protease, RecA splice inh, Mtb bLac sens)
COC(=O)N/N=C/c1ccc(-c2cc(Cl)cc(Cl)c2)o1	GDH-TPI inh 45.8
COc1ccc(Nc2oc(-c3cccs3)nc2C#N)cc1	none
Oc1ccccc1CN1CCCC(N2CCN(c3cccc(C(F)(F)F)c3)CC2)C1 (stereo unspecified)	none (no result: RecA splice inh)
COc1cccc(/C=N/Nc2ncnc3scc(-c4ccccc4)c23)c1O	GDH-TPI inh 32.3
N#CCN1CCC/C1=C\[N+](=O)[O-]	GDH-TPI inh 32
Cc1ccc2c(COC(=O)C3CSC4(C)CCC(=O)N34)cc(=O)oc2c1C (stereo unspecified)	none (no result: RecA splice inh)
O=C(O)CCC(=O)N1c2ccccc2NC2=C(C(=O)CC(c3ccc(F)cc3)C2)C1c1ccc([N+](=O)[O-])o1 (stereo unspecified)	none
COC(CNc1nc(SC)nc2sc3c(c12)CCN(C)C3)OC	none
CCCCCOc1ccc(C(=O)Nc2ccc(N3CCOCC3)cc2N2CCOCC2)cc1	none (no result: RecA splice inh)
O=C(CN1CCOCC1)N/N=C/c1ccc(-c2ccc(C(=O)O)cc2)o1	GDH-TPI inh 35.4
CCN(C(=O)COC(=O)/C(C#N)=C/c1cc(C)n(CCOC)c1C)c1c(N)n(Cc2ccccc2)c(=O)[nH]c1=O	GDH-TPI inh 36.8 (no result: Mtb UGM inh, Rv3671c protease, RecA splice inh, Mtb bLac sens)
Cc1noc(/C=C/N(C)C)c1S(=O)(=O)N1CCCC(C(=O)NCc2cccs2)C1 (stereo unspecified)	GDH-TPI inh 37.8
COc1ccc2sc(-c3ccc(S(C)(=O)=O)cc3)c(C(=O)NCCc3c[nH]c4ccccc34)c2c1	none (no result: RecA splice inh)
CSc1ccccc1CNc1nc(NCC2CC2)nc2ccsc12	none (no result: Mtb UGM inh, Rv3671c protease, RecA splice inh, Mtb bLac sens)
Cc1ccc(S(=O)(=O)NOCc2ccccc2)cc1	none (no result: Mtb UGM inh, Rv3671c protease, RecA splice inh, Mtb bLac sens)
CC(C)(C)c1ccc(OC(=O)Nc2ccc(O)c(C(=O)O)c2)cc1	Mtb FBA inh 80
CC(=O)c1ccc(N/N=C(/C(N)=O)C2=NC(C)(C)Cc3ccccc32)cc1	GDH-TPI inh 34.6
Cc1cc(F)ccc1-c1cc(C(=O)Nc2ccccc2)[nH]n1	none (no result: Mtb UGM inh, Rv3671c protease, RecA splice inh, Mtb bLac sens)
CCN(CC)c1ccc(N2C(=NC(=O)C3CC3)SC3CS(=O)(=O)CC32)cc1 (stereo unspecified)	none
COC(=O)C1=CN(CC2CCCO2)C=C(C(=O)OC)C1c1cccc(O)c1 (stereo unspecified)	Mtb FBA inh 196
CCC(C)Sc1ccc(-c2nc3ccc(C)cn3c2NCc2ccccc2)cc1OC (stereo unspecified)	GDH-TPI inh 42, Mtb FBA inh 116
O=C(N/N=C/c1ccc([N+](=O)[O-])cc1)c1ccc(NS(=O)(=O)c2cccs2)cc1	GDH-TPI inh 41 (no result: RecA splice inh)
O=c1c2ccccc2n(CC(O)CN2CCCCC2)c2ccccc12 (stereo unspecified)	Mtb FBA inh 109
Cc1ccc(S(=O)(=O)N(C)C)cc1NC(=S)NC12CC3CC(CC(C3)C1)C2	Mtb FBA inh active (no result: Mtb UGM inh, Rv3671c protease, Mtb bLac sens)
COc1ccc(CC(=O)NCCS(=O)(=O)N2CCN(c3ccccc3OC)CC2)cc1	none
Cc1ccsc1/C=N/NC(=O)c1c[nH]c2ccccc12	GDH-TPI inh 44.6
COc1cccc(/C=N/Nc2cc(-n3nc(C)cc3-c3ccccc3)ncn2)c1O	GDH-TPI inh 34.6
CCN1CCN(c2ccc(S(=O)(=O)N3CCCCC3)cc2NC(=O)c2cc3ccccc3o2)CC1	none
COc1ccc(-c2ccc3oc(-c4ccc(OC)cc4)c(C#CC4(O)CCCCC4)c3c2)cc1	GDH-TPI inh 44
Cc1ccc(C2NC(=O)NC(O)(C(F)(F)F)C2C(=O)c2ccccc2)o1 (stereo unspecified)	none
O=C(COC(=O)c1ccco1)Nc1nc2ccc([N+](=O)[O-])cc2s1	GDH-TPI inh 33.8
O=c1c(C(c2ccccc2)c2c(O)sc3ccccc3c2=O)c(O)sc2ccccc12	RecA splice inh 28.7
O=[N+]([O-])c1ccc(Oc2cccc(F)c2)c2ccncc12	RecA splice inh 73
Cc1nn(-c2ccc(F)cc2)c(Cl)c1/C=N/NC(=O)c1cccs1	none
Cn1c(-c2ccc[nH]c2=O)nc2cc(Cl)ccc21	Mtb FBA inh 137.3
COc1ccc2cc3cc(C(=O)NCCCN4CCC(C)CC4)oc3nc2c1	GDH-TPI inh 32, Mtb FBA inh active
